# Experimental data as given in PubChem BioAssay (NCI).
# Several values for one entry are separate records, joined by “and”; a condition that tells them apart may be missing. Equal entries are not always repeated. This is part of a sample that, as a whole, favours compounds with a hit. Of some 83,000 tested, about 20% had one in any assay.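 For each line, cells grew in 96-well plates with the test compound present at a single concentration for 48 hours.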 A number with no mark means an inactive call. Activity calls are given as the source filed them. How the source made its calls: active means growth percent below 10; inactive means the rest.
# Tested on: HL-60(TB) leukemia
# Experiment: NCI-60 one-dose screen, 48 h (100 = growth as untreated, 0 = no growth, -100 = all killed)
# Details: 10 µM unless noted
row,SMILES,growth
1,c1cc(CNCCNCc2ccncc2)ccn1,75.8%
2,COc1cc2c(cc1OC)C1(C)N(CC2)C(=O)OC1(C)C (stereo not given),-79.2% (active)
3,CN(C)CCn1c(=O)c2c3cc4c(cc3n(CCN(C)C)c2c2ccc(Cl)cc21)OCO4,19.5%
4,CC(C)(C)c1ccc(S(=O)(=O)N[C@H]2CC[C@H]3[C@@H]4CCc5cc(OS(=O)(=O)O)ccc5[C@H]4CC[C@]23C)cc1,19.6%
5,COc1cc2c(c(OC)c1OC)-c1ccc(OC)c(=O)cc1[C@@H](NC(=O)CCl)CC2,-7.51% (active)
6,COC(=O)[C@]12CCC(C)(C)C[C@H]1C1=CC[C@@H]3[C@@]4(C)C/C(=C/c5cccnc5)C(=O)C(C)(C)[C@@H]4CC[C@@]3(C)[C@]1(C)CC2,-13.5% [100 µM] (active)
7,O=C1c2cc(I)ccc2Oc2cc([N+](=O)[O-])ccc2N1c1ccc(Cl)cc1F,55.9%
8,CCOc1ccc(/C=N/Nc2cc(C)nc3ccc(Cl)cc23)cc1,-51.7% (active)
9,COc1ccc(-c2ccc(C)n2-c2ccc(-c3nc4ccccc4s3)cc2)cc1,53.5%
10,Nc1ccc(N2CCOCC2)cc1,81.8%
11,CCNC(=O)Nc1ccc(-c2nc3c(c(N4CCOC[C@@H]4C)n2)CCN(C2COC2)C3)cc1,82.6% and 44.4%
12,CCCCCCCCCCCCNC(=O)[C@H]1CSC(c2ccsc2)N1 (stereo not given in full),-12.6% (active)
13,COc1ccc(S(=O)(=O)Nc2ccc(OCc3nnc(-c4ccc(Cl)cc4)o3)c(F)c2)cc1,51.2%
14,NC1(c2ccc(-c3nc4ccn5c(=O)[nH]nc5c4cc3-c3ccccc3)cc2)CCC1,50.1%
15,O=C(CSC1CCc2ccccc21)N/N=C/c1ccccc1O (stereo not given),-12% (active)
16,O=C(Nc1ccncc1)C(=O)c1cn(S(=O)(=O)c2ccc(Br)cc2)c2ccccc12,15.3%
17,CCn1cc(C(=O)O)c(=O)c2cc(F)c(N3CCN(CC(=O)Nc4ccc(C(C)=O)cc4)CC3)cc21,95.7%
18,NC(N)=NCCCCCNc1noc(Cc2c[nH]c3cc(Br)ccc23)n1,44.9%
19,CCN(CC)c1ccc2nc3ccc(=[N+](CC)CC)cc-3oc2c1,-12.7% (active)
20,CCCCN1C(=O)c2cccc3c(-c4ccc5c(c4)ncn5C4CCCCC4)ccc(c23)C1=O,99.7%

row,SMILES,growth
1,CCN(CC)c1ccc(C(=N)c2ccc(N(CC)CC)cc2)cc1,-23.4% (active)
2,CCCCCCCC12Cc3ccccc3C1=Nc1c(c3ccccc3n1C)C2=O (stereo not given),91.4%
3,COc1ccc(C2=CC(c3cc(OC)c(OC)c(OC)c3)NC(=O)N2)cc1OC (stereo not given),2.95% (active)
4,NC(N)=N/N=C/c1ccc(-c2ccc(-c3ccc(Cl)cn3)s2)cc1,97.8%
5,COc1cc(C2CC(c3cccc(Nc4ccncc4)c3)=NN2c2ccc(Cl)cc2)cc(OC)c1OC (stereo not given),-45.2% (active)
6,O=C(Nc1nc2ccc(F)cc2s1)c1cc(-c2ccc(F)cc2)n2nc(-c3ccccc3)cc2n1,92.9%
7,CCOc1ccccc1/C=N\N=C(\N)N/N=C/c1ccccc1OCC,-7.32% (active)
8,CCn1c(Sc2nnc(NC(=O)CCN3CCCC3)s2)nc2c1c(=O)n(C)c(=O)n2C,104%
9,COc1ccc(-c2ccc(-c3ccc(C(=N)N)s3)s2)cc1,-61.1% (active)
10,C[C@]12CC[C@@H]3c4ccc(O)cc4CC[C@H]3[C@@H]1C[C@H](O)[C@@H]2O,112%
11,Cn1cc(-c2csc(-c3c[nH]c4ccccc34)n2)c2cccnc21,11.5%
12,CCOC(=O)Cn1c(O)c(N=Nc2ccc(S(N)(=O)=O)cc2)c2cc(Br)ccc21,96.2%
13,O=C1c2cccnc2C(=O)c2c1c(C(=O)NCCn1ccnc1)c1ccccn21,0.989% (active)
14,NC1CCC(Nc2nc(NCc3ccc(-c4cccs4)nc3)c3ncn(C4CCCC4)c3n2)CC1 (stereo not given),-29.7% (active)
15,O=Cc1c(O)c2ccccc2[nH]c1=O,126%
16,CCCCN(CCCC)CC(C)(C)C(O)c1ccc(OC)c2ccccc12 (stereo not given),56.3%
17,COc1ccc(C(C)=O)cc1S(=O)(=O)Nc1c(N)nc(SC)[nH]c1=O,96.8%
18,CCOC(=O)c1c(NC(=O)c2ccc(C(C)C)cc2)sc2c(CN(C)C)c(O)ccc12,-34.8% (active)
19,COc1cccc(-c2cc(-c3cccs3)c(C#N)c(=O)[nH]2)c1,102%
20,Oc1cccc(-c2nc3sccn3c2-c2ccncn2)c1,99.2%
